# In PubChem BioAssay AID2544 (Sanford-Burnham Center for Chemical Genomics, 2010):
# The campaign covered roughly 330,000 compounds. About 390 (0.12%) were called active. The entries come from a sample that favours actives as a whole. Values without a mark were called inactive.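 How the source made its calls: active means inhibition reaching a set limit with compound at 10 µM in the primary screen (cut at about 35% in these data); inactive means the rest.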
# Target: Intestinal-type alkaline phosphatase (Homo sapiens) (UniProt P09923)
# Test: human IAP inhibitors, primary screen, biochemical, luminescence, uHTS (AID 2544);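 further: plate controls were DMSO wells with enzyme for no effect and no-enzyme buffer wells for full effect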
# Settings: purified IAP, CDP-Star luminescence, 30 min; at 10 µM; active compounds read high
# Sequence of Intestinal-type alkaline phosphatase (Homo sapiens) (P09923 whole entry, looked up): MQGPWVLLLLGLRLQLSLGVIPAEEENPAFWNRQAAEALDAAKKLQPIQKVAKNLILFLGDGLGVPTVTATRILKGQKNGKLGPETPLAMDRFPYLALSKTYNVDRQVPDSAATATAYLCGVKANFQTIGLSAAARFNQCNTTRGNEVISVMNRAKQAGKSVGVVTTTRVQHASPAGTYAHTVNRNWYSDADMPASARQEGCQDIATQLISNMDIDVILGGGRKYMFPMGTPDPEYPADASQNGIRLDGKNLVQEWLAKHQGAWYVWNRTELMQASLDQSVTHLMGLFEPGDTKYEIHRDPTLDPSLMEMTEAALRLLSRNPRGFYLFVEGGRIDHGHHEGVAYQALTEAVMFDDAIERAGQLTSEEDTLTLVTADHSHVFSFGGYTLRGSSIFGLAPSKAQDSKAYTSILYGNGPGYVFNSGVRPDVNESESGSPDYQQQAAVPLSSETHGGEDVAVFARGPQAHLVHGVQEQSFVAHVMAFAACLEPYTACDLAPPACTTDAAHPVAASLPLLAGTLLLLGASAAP
row,Structure (SMILES),inhibition
1,CN(c1ccccc1)c1ccc([N+](=O)[O-])c2nonc12,45.8% (active)
2,COc1ccc(NC(=O)c2cn(CCC#N)nc2-c2ccc([N+](=O)[O-])cc2)cc1,1.2%
3,Cc1ccc2c(c1)C1CN(C)CCC1N2C(=O)Cn1nnc(-c2ccccc2F)n1 (stereo not given),-5.5%
4,COc1ccccc1N=Nc1c(O)[nH]c(=S)[nH]c1=O,37.5% (active)
5,O=C1N=c2ccccc2=C/C1=C\c1c(O)[nH]c(=S)[nH]c1=O,-13%
6,CCN(CC)c1ccc([N+](=O)[O-])c2cccnc12,26.2%
7,CCOCCc1c(O)[nH]c(=S)[nH]c1=O,7.2%
8,COc1ccc(-n2c(O)c(C(C)=Nc3ccc4c(c3)CCC4)c(=O)[nH]c2=O)cc1,-16.1%
9,Cc1ccc2c(c1)=C/C(=C\c1c(O)[nH]c(=O)[nH]c1=O)C(=O)N=2,-9.3%
10,O=C(OCCN1CCOCC1)C1(c2ccccc2)CCCC1,-11.7%
